Data from the supplement of paper PMC10849652.
About 8,800 targets were measured; listed, in parts, are those with a hit and a random draw of the rest. About 0.5% of all pairs of compound and target were hits.

Experiments:
Test in all cases: log2 fold change, soluble protein after heating vs DMSO (PISA); higher = thermal stabilisation; K562 lysate, 10 uM; active = over 0.2 and 3.5 SD of the protein, either way, in both replicates (recomputed)
alvocidib = compound: CN1CC[C@H](c2c(O)cc(O)c3c(=O)cc(-c4ccccc4Cl)oc23)[C@H](O)C1 [alvocidib]
Outline: (§1)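 Dounce homogenisation of K562 pellets in PBS pH 7.4 with 1 mM MgCl2 produced a crude extract, used at 1 mg/mL protein. Exposure to 10 μM compound lasted 30 min, and aliquots were then heated for 3 min across 48°C-58°C, pooled and brought to 0.5% NP-40 at 4°C. The supernatant after 21,000xg for 90 min was quantified by TMTpro 16plex LC-MS/MS with channel sums equalised. Duplicate values are given as log-two fold change in thermal stability relative to solvent controls.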

Tubastatin A = compound: CN1CCc2c(c3ccccc3n2Cc2ccc(C(=O)NO)cc2)C1 [Tubastatin A]
Outline: as §1

[1] = compound: CNC(=O)C1=CC=CC=C1NC2=NC(=NC=C2Cl)NC3=C(C=C(C=C3)N4CCOCC4)OC
Outline: as §1

defactinib = compound: CNC(=O)c1ccc(Nc2ncc(C(F)(F)F)c(NCc3nccnc3N(C)S(C)(=O)=O)n2)cc1 [defactinib]
Outline: as §1

[2] = compound: CNc1nc(-c2ccc3c(N)n[nH]c3c2)cc(N2C[C@@H](C(=O)NC3CCCCC3)CC[C@H]2C)n1
Outline: as §1

encorafenib = compound: COC(=O)N[C@@H](C)CNc1nccc(-c2cn(C(C)C)nc2-c2cc(Cl)cc(NS(C)(=O)=O)c2F)n1 [encorafenib]
Outline: as §1

[3] = compound: COC(=O)[C@H](CCSC)NC(=O)C1=C(C=C(C=C1)NC[C@H](CS)N)C2=CC=CC=C2
Outline: as §1

alisertib = compound: COc1cc(Nc2ncc3c(n2)-c2ccc(Cl)cc2C(c2c(F)cccc2OC)=NC3)ccc1C(=O)O [alisertib]
Outline: as §1

[4] = compound: COc1cc2nc(-c3cc(F)ccc3O)nc(N[C@@H]3CNC[C@H]3C(C)(C)O)c2cc1OC
Outline: as §1

gefitinib = compound: COc1cc2ncnc(Nc3ccc(F)c(Cl)c3)c2cc1OCCCN1CCOCC1 [gefitinib]
Outline: as §1

Measured: log2 fold change

UBE2L6 (UniProt O14933)
inactive: alvocidib 0.034 | Tubastatin A -0.051 | [1] 0.082 | defactinib 0.065 | [2] -0.005 | encorafenib 0.06 | alisertib 0.004 | [4] -0.026 | gefitinib 0.092
active: [3] -0.36

TRIM23 (UniProt P36406)
inactive: alvocidib -0.071 | Tubastatin A 0.023 | [1] 0.017 | defactinib -0.008 | [2] 0.354 | encorafenib -0.063 | [3] 0.06 | alisertib -0.014 | [4] 0.154 | gefitinib 0.057

TRIP13 (UniProt Q15645)
Sequence of UniProt Q15645 (Q15645 whole entry, looked up): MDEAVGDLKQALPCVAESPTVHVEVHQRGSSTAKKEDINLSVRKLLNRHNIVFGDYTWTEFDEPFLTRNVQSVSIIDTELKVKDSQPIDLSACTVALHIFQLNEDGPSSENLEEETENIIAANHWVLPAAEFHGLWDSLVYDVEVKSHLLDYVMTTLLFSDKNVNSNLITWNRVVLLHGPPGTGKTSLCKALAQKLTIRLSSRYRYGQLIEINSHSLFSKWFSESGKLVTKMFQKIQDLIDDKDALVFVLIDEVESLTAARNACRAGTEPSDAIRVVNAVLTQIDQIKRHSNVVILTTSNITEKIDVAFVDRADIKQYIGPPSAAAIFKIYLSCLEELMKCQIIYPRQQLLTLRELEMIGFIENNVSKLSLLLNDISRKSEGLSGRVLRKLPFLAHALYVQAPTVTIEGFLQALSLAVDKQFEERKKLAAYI
inactive: alvocidib 0.018 | Tubastatin A -0.159 | [1] 0.014 | defactinib 0.07 | [2] -0.049 | encorafenib 0.03 | [3] 0.114 | alisertib 0 | [4] 0.014 | gefitinib -0.036

UBAP2 (UniProt Q5T6F2)
Sequence of UniProt Q5T6F2 (Q5T6F2 whole entry, looked up): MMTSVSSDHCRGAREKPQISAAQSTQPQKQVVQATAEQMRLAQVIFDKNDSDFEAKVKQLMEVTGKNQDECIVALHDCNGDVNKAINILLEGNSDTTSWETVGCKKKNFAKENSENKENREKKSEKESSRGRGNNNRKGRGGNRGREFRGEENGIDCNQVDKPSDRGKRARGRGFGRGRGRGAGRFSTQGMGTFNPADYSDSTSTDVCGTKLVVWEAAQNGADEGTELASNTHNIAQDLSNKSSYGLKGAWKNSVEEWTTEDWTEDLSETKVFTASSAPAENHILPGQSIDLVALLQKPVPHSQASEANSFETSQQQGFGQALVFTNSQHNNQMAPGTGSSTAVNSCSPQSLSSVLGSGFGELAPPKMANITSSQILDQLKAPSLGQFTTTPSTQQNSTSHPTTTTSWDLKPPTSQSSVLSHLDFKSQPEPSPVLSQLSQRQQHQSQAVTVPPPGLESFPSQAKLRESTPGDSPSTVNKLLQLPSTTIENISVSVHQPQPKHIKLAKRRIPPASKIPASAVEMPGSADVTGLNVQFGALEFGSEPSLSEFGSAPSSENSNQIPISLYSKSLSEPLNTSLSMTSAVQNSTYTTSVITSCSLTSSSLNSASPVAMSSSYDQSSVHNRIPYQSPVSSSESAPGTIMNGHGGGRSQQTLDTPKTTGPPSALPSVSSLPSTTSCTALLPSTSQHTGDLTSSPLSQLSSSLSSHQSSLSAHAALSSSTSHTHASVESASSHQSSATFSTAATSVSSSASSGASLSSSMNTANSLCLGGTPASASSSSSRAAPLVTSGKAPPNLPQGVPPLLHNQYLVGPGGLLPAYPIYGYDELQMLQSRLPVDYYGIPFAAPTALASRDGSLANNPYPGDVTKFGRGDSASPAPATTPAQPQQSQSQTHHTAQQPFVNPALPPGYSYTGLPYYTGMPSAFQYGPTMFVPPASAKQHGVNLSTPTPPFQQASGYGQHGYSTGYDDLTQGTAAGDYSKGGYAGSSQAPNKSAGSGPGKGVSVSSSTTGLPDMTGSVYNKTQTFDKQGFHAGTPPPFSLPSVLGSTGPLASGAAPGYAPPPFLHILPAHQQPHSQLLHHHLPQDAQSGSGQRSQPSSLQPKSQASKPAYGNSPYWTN
inactive: alvocidib -0.081 | Tubastatin A 0.026 | [1] -0.026 | defactinib -0.003 | [2] 0.005 | encorafenib 0.033 | [3] -0.021 | alisertib 0.005 | [4] 0.011 | gefitinib 0.014

TTI1 (UniProt O43156)
inactive: alvocidib 0 | Tubastatin A -0.163 | [1] 0.015 | defactinib 0.022 | [2] -0.035 | encorafenib 0.022 | [3] 0.026 | alisertib -0.013 | [4] -0.011 | gefitinib -0.016

TRAPPC12 (UniProt Q8WVT3)
inactive: alvocidib -0.009 | Tubastatin A -0.079 | [1] 0.063 | defactinib 0.002 | [2] -0.039 | encorafenib 0.065 | [3] 0.057 | alisertib 0.034 | [4] 0.01 | gefitinib 0.022

UBA1 (UniProt P22314)
inactive: alvocidib 0.012 | Tubastatin A -0.082 | [1] 0.007 | defactinib -0.011 | [2] -0.026 | encorafenib -0.017 | [3] 0.139 | alisertib 0.001 | [4] 0.002 | gefitinib -0.01

UBXN6 (UniProt Q9BZV1)
Sequence of UniProt Q9BZV1 (Q9BZV1 whole entry, looked up): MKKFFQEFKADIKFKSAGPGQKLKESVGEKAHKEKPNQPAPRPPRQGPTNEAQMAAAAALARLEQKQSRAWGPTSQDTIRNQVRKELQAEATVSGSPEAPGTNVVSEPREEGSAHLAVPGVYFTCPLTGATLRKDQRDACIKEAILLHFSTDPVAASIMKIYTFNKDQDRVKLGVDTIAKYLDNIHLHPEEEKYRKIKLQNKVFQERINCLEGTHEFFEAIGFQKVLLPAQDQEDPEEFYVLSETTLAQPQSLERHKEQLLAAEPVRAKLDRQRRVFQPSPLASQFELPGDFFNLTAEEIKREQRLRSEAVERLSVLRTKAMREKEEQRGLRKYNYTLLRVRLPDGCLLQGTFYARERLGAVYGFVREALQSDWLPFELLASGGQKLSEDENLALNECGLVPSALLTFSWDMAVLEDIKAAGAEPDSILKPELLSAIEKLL
inactive: alvocidib 0.014 | Tubastatin A -0.087 | [1] 0.03 | defactinib -0.019 | [2] 0.055 | encorafenib 0.042 | [3] 0.104 | alisertib 0.017 | [4] 0.006 | gefitinib 0.006

TTC5 (UniProt Q8N0Z6)
inactive: alvocidib -0.006 | Tubastatin A -0.092 | [1] -0.017 | defactinib -0.017 | [2] -0.02 | encorafenib -0.021 | [3] 0.057 | alisertib -0.036 | [4] -0.01 | gefitinib 0.091

TFCP2 (UniProt Q12800)
inactive: alvocidib 0.015 | Tubastatin A -0.215 | [1] 0.169 | defactinib 0.003 | [2] 0.009 | encorafenib 0.093 | [3] 0.044 | alisertib 0.019 | [4] -0.049 | gefitinib -0.033

TIMM44 (UniProt O43615)
Sequence of UniProt O43615 (O43615 whole entry, looked up): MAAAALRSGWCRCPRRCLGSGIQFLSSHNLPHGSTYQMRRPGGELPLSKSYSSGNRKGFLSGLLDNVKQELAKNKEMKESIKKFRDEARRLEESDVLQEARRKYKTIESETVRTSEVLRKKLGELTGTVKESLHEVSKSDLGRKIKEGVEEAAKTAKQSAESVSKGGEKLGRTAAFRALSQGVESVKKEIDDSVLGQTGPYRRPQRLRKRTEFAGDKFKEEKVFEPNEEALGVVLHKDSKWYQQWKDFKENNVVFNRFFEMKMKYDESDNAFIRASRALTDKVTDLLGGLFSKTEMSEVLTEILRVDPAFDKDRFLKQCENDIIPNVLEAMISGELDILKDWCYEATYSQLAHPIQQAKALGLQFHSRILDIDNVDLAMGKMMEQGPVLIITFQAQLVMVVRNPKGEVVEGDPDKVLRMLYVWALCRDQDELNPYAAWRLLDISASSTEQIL
inactive: alvocidib 0.001 | Tubastatin A 0.083 | [1] 0.039 | defactinib 0.018 | [2] -0.017 | encorafenib 0.056 | [3] 0.08 | alisertib 0.082 | [4] -0.04 | gefitinib 0.017

TMPO (UniProt P42167)
Sequence of UniProt P42167 (P42167 whole entry, looked up): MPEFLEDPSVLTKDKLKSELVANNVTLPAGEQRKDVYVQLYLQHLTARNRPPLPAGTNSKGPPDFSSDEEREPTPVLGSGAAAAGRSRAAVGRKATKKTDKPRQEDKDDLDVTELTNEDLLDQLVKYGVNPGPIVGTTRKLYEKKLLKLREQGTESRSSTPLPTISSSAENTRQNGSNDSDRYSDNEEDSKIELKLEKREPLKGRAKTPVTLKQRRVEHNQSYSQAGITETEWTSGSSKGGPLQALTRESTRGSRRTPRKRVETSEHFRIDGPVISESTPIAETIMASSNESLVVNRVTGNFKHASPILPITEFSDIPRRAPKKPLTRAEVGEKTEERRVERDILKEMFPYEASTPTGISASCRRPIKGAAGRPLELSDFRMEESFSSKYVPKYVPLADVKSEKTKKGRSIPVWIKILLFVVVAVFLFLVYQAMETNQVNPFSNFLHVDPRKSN
inactive: alvocidib -0.007 | Tubastatin A 0.018 | [1] -0.034 | defactinib -0.015 | [2] 0.029 | encorafenib 0.035 | [3] -0.163 | alisertib -0.026 | [4] -0.025 | gefitinib 0.027

UCHL5 isoform 3 (UniProt Q9Y5K5)
inactive: alvocidib -0.009 | Tubastatin A -0.063 | [1] 0.008 | defactinib -0.024 | [2] -0.011 | encorafenib -0.004 | [3] 0.088 | alisertib -0.026 | [4] -0.012 | gefitinib -0.014

TNIK isoform 4 (UniProt Q9UKE5)
inactive: alvocidib -0.015 | Tubastatin A -0.071 | [1] 0.085 | defactinib 0.148 | [2] -0.04 | encorafenib -0.026 | [3] -0.097 | alisertib -0.026 | [4] 0.247 | gefitinib -0.005

TMPO (UniProt P42166)
inactive: alvocidib -0.196 | Tubastatin A -0.145 | [1] 0.002 | defactinib 0.028 | [2] -0.003 | encorafenib 0.011 | [3] 0.174 | alisertib -0.024 | [4] 0.012 | gefitinib 0.011

TYMS (UniProt P04818)
inactive: alvocidib 0.015 | Tubastatin A -0.023 | [1] 0.017 | defactinib 0.002 | [2] -0.018 | encorafenib 0.013 | [3] -0.006 | alisertib 0.021 | [4] 0.006 | gefitinib -0.024

TJP1 (UniProt H0Y3R8)
inactive: alvocidib 0.079

TBCE (UniProt Q15813)
active: [3] 0.265
inactive: alvocidib -0.008 | Tubastatin A -0.162 | [1] -0.026 | defactinib 0.031 | [2] -0.028 | encorafenib -0.008 | alisertib -0.008 | [4] -0.006 | gefitinib -0.006

TBC1D23 (UniProt Q9NUY8)
inactive: alvocidib 0 | Tubastatin A -0.076 | [1] 0.025 | defactinib -0.006 | [2] 0.05 | encorafenib -0.009 | [3] -0.019 | alisertib -0.014 | [4] 0.002 | gefitinib -0.006

TMOD1 (UniProt P28289)
inactive: alvocidib 0.017 | Tubastatin A -0.081 | [1] 0.042 | defactinib 0.046 | [2] -0.009 | encorafenib -0.004 | [3] -0.002 | alisertib 0.014 | [4] 0.016 | gefitinib -0.008

TRIP12 isoform 2 (UniProt Q14669)
inactive: alvocidib 0.018 | Tubastatin A -0.035 | [1] 0.002 | defactinib 0.045 | [2] -0.17 | encorafenib 0.049 | [3] -0.018 | alisertib 0.019 | [4] -0.122 | gefitinib 0.005

TLK2 isoform 2 (UniProt Q86UE8)
inactive: alvocidib -0.027 | Tubastatin A -0.07 | [1] -0.03 | defactinib 0.117 | [2] -0.071 | encorafenib 0.046 | [3] -0.063 | alisertib -0.01 | [4] 0.041 | gefitinib -0.004

TUBGCP2 isoform 4 (UniProt Q9BSJ2)
Sequence of UniProt Q9BSJ2 (Q9BSJ2 whole entry, looked up): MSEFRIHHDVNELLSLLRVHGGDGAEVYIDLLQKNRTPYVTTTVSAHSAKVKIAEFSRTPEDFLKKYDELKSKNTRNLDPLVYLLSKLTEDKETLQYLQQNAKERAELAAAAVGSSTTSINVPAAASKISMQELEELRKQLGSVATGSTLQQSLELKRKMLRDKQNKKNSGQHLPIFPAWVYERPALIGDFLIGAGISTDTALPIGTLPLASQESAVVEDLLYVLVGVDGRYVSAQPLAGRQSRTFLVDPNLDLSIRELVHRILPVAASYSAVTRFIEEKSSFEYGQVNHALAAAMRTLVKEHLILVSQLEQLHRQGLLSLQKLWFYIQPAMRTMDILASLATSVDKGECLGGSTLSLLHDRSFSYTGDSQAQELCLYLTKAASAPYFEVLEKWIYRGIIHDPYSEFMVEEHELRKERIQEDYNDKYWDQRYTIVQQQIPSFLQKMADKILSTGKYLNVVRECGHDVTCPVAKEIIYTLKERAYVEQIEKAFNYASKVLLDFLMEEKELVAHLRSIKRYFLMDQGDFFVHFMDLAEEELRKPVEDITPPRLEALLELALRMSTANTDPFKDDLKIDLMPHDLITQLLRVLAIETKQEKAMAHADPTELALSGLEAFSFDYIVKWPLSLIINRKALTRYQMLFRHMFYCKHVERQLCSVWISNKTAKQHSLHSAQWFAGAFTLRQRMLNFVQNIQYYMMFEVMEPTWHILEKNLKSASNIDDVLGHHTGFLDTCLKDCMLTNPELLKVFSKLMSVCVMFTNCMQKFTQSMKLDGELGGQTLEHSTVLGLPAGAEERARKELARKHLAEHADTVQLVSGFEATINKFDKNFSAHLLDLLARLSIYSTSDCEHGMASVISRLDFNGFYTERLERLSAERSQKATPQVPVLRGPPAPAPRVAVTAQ
inactive: alvocidib -0.007 | Tubastatin A -0.008 | [1] 0.053 | defactinib 0.032 | [2] 0.003 | encorafenib 0.045 | [3] -0.026 | alisertib 0.021 | [4] 0.017 | gefitinib -0.018

TLK2 isoform 3 (UniProt Q86UE8)
inactive: alvocidib 0.007

UBTF (UniProt P17480)
Sequence of UniProt P17480 (P17480 whole entry, looked up): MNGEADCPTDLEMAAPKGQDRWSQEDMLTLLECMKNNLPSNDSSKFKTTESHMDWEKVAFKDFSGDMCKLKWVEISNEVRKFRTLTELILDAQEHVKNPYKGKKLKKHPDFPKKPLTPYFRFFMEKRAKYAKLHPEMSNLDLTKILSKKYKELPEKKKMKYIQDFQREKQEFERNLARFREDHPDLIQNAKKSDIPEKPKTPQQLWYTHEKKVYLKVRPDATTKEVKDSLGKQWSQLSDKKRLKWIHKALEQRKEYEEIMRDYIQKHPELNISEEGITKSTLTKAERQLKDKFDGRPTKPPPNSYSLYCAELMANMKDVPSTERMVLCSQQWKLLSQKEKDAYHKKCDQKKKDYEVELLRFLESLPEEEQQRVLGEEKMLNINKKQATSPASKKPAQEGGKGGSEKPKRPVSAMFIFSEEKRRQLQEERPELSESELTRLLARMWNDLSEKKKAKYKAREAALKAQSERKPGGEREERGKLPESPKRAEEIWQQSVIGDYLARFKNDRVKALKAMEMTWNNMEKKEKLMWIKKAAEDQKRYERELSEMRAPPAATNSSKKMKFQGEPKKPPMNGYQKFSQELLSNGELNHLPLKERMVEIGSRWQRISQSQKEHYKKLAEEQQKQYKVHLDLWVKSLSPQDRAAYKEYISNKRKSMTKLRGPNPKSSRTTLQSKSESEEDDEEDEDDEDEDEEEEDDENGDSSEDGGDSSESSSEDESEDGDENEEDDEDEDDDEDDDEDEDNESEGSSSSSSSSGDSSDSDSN
inactive: alvocidib 0.026 | Tubastatin A -0.135 | [1] -0.008 | defactinib 0.007 | [2] 0.004 | encorafenib -0.002 | [3] 0.073 | alisertib 0.055 | [4] -0.018 | gefitinib 0.045

UBR5 (UniProt O95071)
inactive: alvocidib -0.011 | Tubastatin A -0.084 | [1] 0.002 | defactinib 0.016 | [2] 0 | encorafenib 0.025 | [3] -0.044 | alisertib -0.028 | [4] -0.005 | gefitinib 0.014

TTC38 (UniProt Q5R3I4)
Sequence of UniProt Q5R3I4 (Q5R3I4 whole entry, looked up): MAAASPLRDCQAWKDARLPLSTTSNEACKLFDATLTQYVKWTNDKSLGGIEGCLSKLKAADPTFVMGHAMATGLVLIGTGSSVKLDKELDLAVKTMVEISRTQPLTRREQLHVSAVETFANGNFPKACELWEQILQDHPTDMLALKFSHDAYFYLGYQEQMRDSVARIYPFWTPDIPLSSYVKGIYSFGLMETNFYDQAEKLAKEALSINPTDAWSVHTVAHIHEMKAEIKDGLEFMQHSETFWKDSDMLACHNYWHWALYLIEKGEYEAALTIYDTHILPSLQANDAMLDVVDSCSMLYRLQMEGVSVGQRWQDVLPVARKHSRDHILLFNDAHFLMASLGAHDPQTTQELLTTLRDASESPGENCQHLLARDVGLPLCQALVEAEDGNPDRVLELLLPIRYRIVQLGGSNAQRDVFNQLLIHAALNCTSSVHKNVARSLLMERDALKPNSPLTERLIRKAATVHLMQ
inactive: alvocidib 0.121 | Tubastatin A -0.013 | [1] 0.004 | defactinib 0.001 | [2] 0.034 | encorafenib -0.045 | [3] 0.013 | alisertib -0.046 | [4] -0.018 | gefitinib -0.069

TUBA4A (UniProt P68366)
inactive: alvocidib 0.003 | Tubastatin A -0.068 | [1] 0.049 | defactinib 0.014 | [2] -0.001 | encorafenib -0.039 | [3] 0.125 | alisertib 0.027 | [4] 0.032 | gefitinib 0.007

TUBB1 (UniProt Q9H4B7)
inactive: alvocidib 0.026 | Tubastatin A -0.059 | [1] 0.021 | defactinib 0.07 | [2] -0.005 | encorafenib -0.015 | [3] 0.071 | alisertib -0.013 | [4] -0.034 | gefitinib -0.047

TSFM (UniProt P43897)
inactive: alvocidib 0.036 | Tubastatin A -0.088 | [1] 0.017 | defactinib 0.015 | [2] 0.01 | encorafenib -0.017 | [3] 0.13 | alisertib -0.021 | [4] 0.017 | gefitinib 0.018

TUBA4A (UniProt C9JQ00)
inactive: alvocidib 0.074

UBE3B (UniProt Q7Z3V4)
inactive: alvocidib -0.07 | Tubastatin A -0.134 | [1] 0.136 | defactinib 0.028 | [2] 0.008 | encorafenib 0.102 | [3] -0.047 | alisertib 0 | [4] 0.006 | gefitinib 0.044
